Many of the other results were omitted from the sample, so hits are more common in it than they were.
Dicer inh – human Dicer pre-microRNA cleavage inhibition; Q9UPY3; cat-ELCCA pre-miR-21 Dicer processing, chemiluminescence; active compounds read high; z-score at 25 µM; hit rate 6% among 47,000; AID 1347074; in the data active = z-score above about 3, passing the limit was not always enough;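 also: higher signal means more uncleaved substrate so more Dicer inhibition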
Large screens that a line does not name were inactive.

CSC(=S)N(C)NC(=O)Nc1cccc(Cl)c1	none
FC(F)(F)c1cc(-c2cccs2)n2ncnc2n1	none
CNc1ncnc(Oc2ccc(Cl)cc2)c1[N+](=O)[O-]	none
O=C(NN1CC(=O)N(c2cc(Cl)cc(Cl)c2)CC1=O)c1cccs1	none
CCOC(=O)c1nnn2c1nc(N1CCN(C)CC1)c1ccccc12	none
O=c1oc2c(c(O)c1Cc1ccccc1)c(=O)[nH]c1ccccc12	none
CC(C)n1c2ccc(F)cc2c2nc3ccccc3nc21	none
Cc1cc(C)c(CSC(=N)N)c(C)c1CSC(=N)N	none
COC(=O)c1c(NC(=O)CSc2ncnc3sc(C)c(C)c23)sc2c1CCCC2	none
N[C@@H](CCCCNC(=O)OCc1ccccc1Cl)C(=O)O	none
O=C(O)/C(=N/NC(=O)c1ccc(Cl)cc1)c1ccccc1	none
Cc1ccc(C2CC(=O)C3=C(C2)Nc2ccccc2NC3c2ccncc2)cc1 (centres undefined)	none
CCSc1nc(N)c(Br)c(=O)[nH]1	none
CC1CCN(c2ccc([N+](=O)[O-])c(Oc3nc4cc(Cl)ccc4s3)c2)CC1	none
CSc1n[nH]c(-c2ccc(C(F)(F)F)cc2)n1	none
C#CC(C)(C)NS(=O)(=O)c1ccc(Oc2c(Cl)cccc2[N+](=O)[O-])cc1	none
O=C(O)/C=C/C(=O)NCc1cccc(Cl)c1	none
COC(=O)CN(C#N)c1nc(C)cc(OC)n1	none
c1ccc(C2CC(c3ccco3)n3ncnc3N2)cc1 (centres undefined)	none
COC(=O)c1sc(=S)sc1C(=O)OC	Dicer inh 3.8
CN(C)Cc1ccc(O)c(CN(C)C)n1	none
CC(=O)Nc1nc2ccccc2n1CCN(C)C	none
COc1cc(C(=O)NNS(=O)(=O)c2ccccc2C)c(-n2c(C)ccc2C)cc1OC	none
Cc1cc(C)nc(NS(=O)(=O)c2ccc(NC(=O)Nc3c(-c4ccccc4)noc3C)cc2)n1	none
CC1=C(C(=O)OCC(C)C)C(c2ccc(F)cc2)C2=C(CC(c3ccccc3)CC2=O)N1 (centres undefined)	none
COc1ccc(OC)c(S(=O)(=O)N2CCC(C)CC2)c1	none
COc1ccc(C(=O)c2oc3ccc(Cl)cc3c2N)cc1	none
COc1ccc(OC)c(C2C(C(=O)OC(C)C)=C(C)NC3=C2C(=O)CC(c2ccccc2)C3)c1 (centres undefined)	none
O=[N+]([O-])c1ccc(Oc2c(Cl)cc(S(=O)(=O)N3CCOCC3)cc2Cl)cc1	none
COc1cccc(NC(=S)NC(C)(C)CCO)c1	none
CCOC(=O)C1=CS/C(=C2/C(=S)C(C)(C)Nc3c(OCC)cccc32)S1	Dicer inh 3.67
O=C(Nc1ccc(F)cc1F)c1ccc2ncccc2c1	none
COC(=O)CSCc1n[nH]c(=O)c2ccccc12	none
C=CCNC(=S)NNC(=O)c1ccc(O)cc1	none
Cc1ccc(S(=O)(=O)N2CCCC3(CCCCC3)C2)cc1	none
CCOC(=O)c1cccc(C(=O)Oc2ccccc2)n1	Dicer inh 6.2
Clc1cccc(CN2CCN(Cc3ccco3)CC2)c1	none
Cc1ccc(-c2nc(NC(=O)CSc3nnc(C)s3)ns2)cc1	none
COc1ccc(Cl)cc1N=C1NC(=O)C(CC(=O)Nc2ccc(OC(F)(F)F)cc2)S1 (centres undefined)	none
CCOC(=O)/C(C#N)=C/Nc1ccc2c(c1)CCN2C(C)=O	none
COc1cc(C)nc(-n2nc(C)cc2OC)n1	none
O=C(Nc1cc(Cl)ccc1O)C1CC(c2cccc(Br)c2)=NO1 (centres undefined)	Dicer inh 3
CCOC(=O)NC(Nc1ccc(F)c(F)c1F)(C(=O)OCC)C(F)(F)F (centres undefined)	none
COc1ccc(/C(C)=N/OC(=O)c2cc(OC)c(OC)c(OC)c2)cc1CSc1ccccn1	none
CC(C)(CC(=O)O)C(CCC(=O)O)C(=O)O (centres undefined)	none
CCOC(=O)c1cc(C)ccc1NC(=O)c1ccc(Cl)cc1	none
CCOC(=O)c1cc(-c2ccccc2)n(-c2ccc(N3CCOCC3)cc2)c1C	Dicer inh 4.3
Nc1cc(=O)[nH]n1C1CCN(c2ccccc2)CC1	Dicer inh 3.2
Cc1nc(-c2cccc(NS(=O)(=O)c3ccc4ccccc4c3)c2)cs1	Dicer inh 4.5
CC1(C)Cc2nc(N3CCOCC3)c(C#N)cc2CO1	Dicer inh 4.2
Cc1ccc(C2CC(C(F)(F)F)n3nc(C(=O)N4CCCCC4)c(Cl)c3N2)cc1 (centres undefined)	none
Cc1ccc2c(c1)CCCN2C(=S)Nc1c(C)cccc1C	none
CN(C)c1ccc(C2CC(=O)C3=C(C2)Nc2ccccc2NC3c2ccccc2)cc1 (centres undefined)	Dicer inh 4.75
Cc1ccc2c(C)nc(Nc3nc4c(c(=O)[nH]3)CCCC4)nc2c1	none
COC(=O)c1csc2c(C(F)(F)F)cc(=O)[nH]c12	none
O=C(NC(=O)c1ccccc1Cl)Nc1ccc(S(=O)(=O)Cc2ccc(Cl)cc2)c(C(F)(F)F)c1	none
Cc1cccc(/N=c2\scc(-c3cccs3)n2Cc2ccccc2)n1	none
Cc1ccc(Oc2c(F)c(F)c(Oc3ccc(C)cc3)c(F)c2F)cc1	none
CCN(CC)CCn1c(NCc2ccco2)nc2ccccc21	Dicer inh 3.8
CCn1c(NCc2ccc(N(C)C)cc2)nc2ccccc21	none
OCC(CO)(CO)NC(=S)Nc1ccc(F)c(Cl)c1	none
COc1ccc(C2=NN3C(C2)c2ccccc2OC3c2ccc(C)cc2)cc1OC (centres undefined)	none
COc1cc2c(c([N+](=O)[O-])c1)NC(c1ccccc1)CC2c1ccccc1 (centres undefined)	none
O=C(O)CSc1nc2ccccc2s1	none
Cc1[nH]c2ccccc2c1C(=O)CSc1nnc(C)n1-c1ccccc1	none
CCCOC(=O)C1=C(C)Nc2nnnn2C1c1ccccc1OCC (centres undefined)	Dicer inh 3.43
COc1cc2c(cc1OC)C1(CCCC1)CN(C(=O)c1cc(Br)ccc1OC)C2	none
OCCCCCCN(Cn1nnc2ccccc21)Cn1nnc2ccccc21	none
COc1ccc(-c2c(C)nn3c(C)cc(C)nc23)cc1OC	Dicer inh 4.85
Cc1nc2n[nH]c(N)c2c(C)c1[N+](=O)[O-]	none
CC(C)c1ccc(C2C(C(=O)c3cccs3)=C(O)C(=O)N2CCN2CCOCC2)cc1 (centres undefined)	none
CSC1=N/C(=C\c2ccc(Cl)cc2)C(=O)N1CCOc1ccc(Cl)cc1	Dicer inh 3.62
O=C(C1=C(O)C(=O)N(CCCn2ccnc2)C1c1cccnc1)c1cccs1 (centres undefined)	Dicer inh 3.06
O=C(c1ccc(N2CCOCC2)nc1)N1CCOCC1	none
Nc1nc2c(C(=O)N3CCOCC3)nnn2c2ccccc12	none
O=C1CC(N2CCN(c3ccc(O)cc3)CC2)C(=O)N1c1ccccc1 (centres undefined)	none
CSCCC(NC(=O)c1ccc(C(F)(F)F)cc1)C(=O)NNS(=O)(=O)c1ccc(Cl)cc1 (centres undefined)	none
CC1CN(c2nc3ccccc3nc2SCC(=O)NCC2CCCO2)CC(C)O1 (centres undefined)	none
Cn1c(=O)c2c(nc(Cl)n2Cc2cccc(F)c2)n(C)c1=O	none
CCOC(=O)c1c(CS(=O)(=O)c2ccccc2)n(C)c2cc(Br)c(O)cc12	none
FC(F)(F)c1ccnc(N2CCC(NC(=S)NC3CC3)CC2)n1	none
N#Cc1c(C(F)(F)F)c([N+](=O)[O-])c(-c2cccc([N+](=O)[O-])c2)[nH]c1=O	none
COCc1cc(=O)oc2cc(N)ccc12	none

Source: PubChem
